Screens: PubChem BioAssay, several laboratories
Most compounds without a hit are left out; they make up all but 2.6% or so of the library.
NOD2 RIPK2 PPI: NOD2-RIPK2 protein interaction inhibition; hit rate 0.38% among 360,000; CHO BLA complementation NOD2-RIPK2, CCF4 ratio; inhibition, % at 4.98 µM; in the data active = inhibition above about 21%;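 also: 0% = vehicle only and 100% = reference blocker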
Granule exo inh: lytic granule exocytosis inhibition; TALL-104 LAMP-1 surface exposure, flow cytometry; cells stimulated with thapsigargin and PMA; inhibition, % at 10 µM; hit rate 0.66% among 360,000; AID 651702;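 active = inhibition above about 55%, limit read from the data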
PRMT1 inh: blocks human protein arginine methyltransferase 1; Q99873; recombinant PRMT1, activity-based probe fluorescence polarization; inhibition, % at 2.79 µM; hit rate 1.3% among 370,000; AID 652257;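 active = inhibition above about 21% made by adding two undisclosed values, limit read from the data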
TLR9-MyD88 block: blocks human TLR9 binding to MyD88; Q9NR96+Q99836; CHO BLA complementation TLR9-MyD88, CCF4 FRET ratio; inhibition, % at 4.98 µM; hit rate 0.21% among 340,000; AID 504734;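 active = inhibition above the mean over all tested compounds plus 3 SD, cut at about 21% in these data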;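 also: 0% = DMSO only wells and 100% = clavulanate BLA inhibitor control wells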
Target sequence (Q99836 whole entry, looked up): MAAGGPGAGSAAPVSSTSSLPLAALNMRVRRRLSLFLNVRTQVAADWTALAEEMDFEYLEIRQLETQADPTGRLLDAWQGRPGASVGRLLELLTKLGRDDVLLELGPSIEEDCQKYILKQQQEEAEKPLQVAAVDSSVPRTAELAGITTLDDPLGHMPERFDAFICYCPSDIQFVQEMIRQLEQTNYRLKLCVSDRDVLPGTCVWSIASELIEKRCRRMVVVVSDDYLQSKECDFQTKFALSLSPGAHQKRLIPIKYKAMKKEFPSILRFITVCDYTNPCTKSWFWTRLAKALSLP
Target sequence (Q9NR96 whole entry, looked up): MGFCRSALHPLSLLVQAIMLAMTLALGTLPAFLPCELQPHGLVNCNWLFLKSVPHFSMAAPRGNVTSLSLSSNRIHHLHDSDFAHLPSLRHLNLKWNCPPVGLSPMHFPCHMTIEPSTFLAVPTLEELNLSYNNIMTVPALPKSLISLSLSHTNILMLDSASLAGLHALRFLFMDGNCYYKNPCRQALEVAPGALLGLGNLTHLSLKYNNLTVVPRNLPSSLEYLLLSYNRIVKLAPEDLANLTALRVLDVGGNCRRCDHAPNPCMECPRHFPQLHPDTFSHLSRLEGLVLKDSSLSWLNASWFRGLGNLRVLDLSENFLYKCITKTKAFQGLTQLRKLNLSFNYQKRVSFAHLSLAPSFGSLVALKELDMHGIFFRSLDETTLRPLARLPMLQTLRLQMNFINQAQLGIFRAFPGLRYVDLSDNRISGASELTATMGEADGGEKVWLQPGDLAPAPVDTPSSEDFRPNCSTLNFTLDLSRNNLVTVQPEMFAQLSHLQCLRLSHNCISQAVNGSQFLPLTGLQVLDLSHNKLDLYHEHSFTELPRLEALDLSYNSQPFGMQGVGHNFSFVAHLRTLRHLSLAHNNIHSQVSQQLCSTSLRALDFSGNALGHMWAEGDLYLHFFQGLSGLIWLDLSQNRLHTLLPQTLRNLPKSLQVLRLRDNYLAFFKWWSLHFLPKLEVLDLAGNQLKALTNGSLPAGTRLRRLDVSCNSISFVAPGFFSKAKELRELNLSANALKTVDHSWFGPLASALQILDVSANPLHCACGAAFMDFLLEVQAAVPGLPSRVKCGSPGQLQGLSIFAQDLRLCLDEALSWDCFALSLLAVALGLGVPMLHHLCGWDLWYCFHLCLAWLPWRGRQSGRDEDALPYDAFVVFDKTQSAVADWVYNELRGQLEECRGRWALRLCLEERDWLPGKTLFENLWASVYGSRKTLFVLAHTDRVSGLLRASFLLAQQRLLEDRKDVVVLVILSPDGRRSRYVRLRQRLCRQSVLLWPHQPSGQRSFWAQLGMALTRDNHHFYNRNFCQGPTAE
TLR4 MyD88 comp: blocks binding of human TLR4 to MyD88. HeLa CL3-4 TLR4/MyD88 BLA complementation, FRET ratio. inhibition, % at 8.4 µM. hit rate 0.18% among 200,000; in the data active = inhibition above about 25%;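 also: 0% = vehicle and 100% = reference inhibitor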
ABHD5 PLIN5 PPI: inhibitors of human ABHD5-perilipin-5 interaction | Q00G26+Q8WTS1 | Split G. princeps luciferase complementation, luminescence, 4 h | inhibition, % at 4 µM | hit rate 0.78% among 360,000 | AID 602281;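 active = inhibition above the mean inhibition across every tested compound plus 3 SD, cut at about 22% in these data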;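 also: 0% = DMSO only wells and the 100% control is not disclosed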
Active calls of the source: *; . = not tested or not shown.

SMILES	NOD2 RIPK2 PPI	Granule exo inh	PRMT1 inh	TLR9-MyD88 block	TLR4 MyD88 comp	ABHD5 PLIN5 PPI
CC1(C)OC(=O)C2=C(CC(CCc3ccccc3)OC2c2ccc(Cl)c(Cl)c2)O1 (configuration not stated)	.	.	-4	.	.	.
O=CN/C=C/c1cc(O)ccc1O	-1	-6	48*	-19	.	6
NC(=S)NN=Cc1nccc2c(C(F)(F)F)cccc12	8	-2	-1	-2	.	-16
COc1cccc(C2Oc3ccccc3C3CC(c4cccs4)=NN32)c1 (configuration not stated)	0	-1	-4	.	.	22*
Cn1c2ccc(F)cc2c2nnc(SCC(=O)Nc3cccc(O)c3)nc21	-16	1	5	0	.	3
COc1ccc2c(C)cc(C)nc2n1	-8	1	2	-8	.	1
O=C1CC(Sc2ncccn2)C(=O)N1c1ccccc1 (configuration not stated)	-1	0	12	3	-4	-4
CCOC(=O)N1CCN(C(=O)C[C@H]2C[C@@]3(C(=O)OC)C(=C[C@H](C(C)C)O[C@@H]3C3CC3)N(Cc3ccccc3)C2=O)CC1	.	.	-2	.	.	.
CCOC(=O)c1cc2n(c1/N=C/N(C)C)-c1ccccc1C2=O	5	-1	23*	-4	16	-24
CSC1=N/C(=C\c2ccc(Br)o2)C(=O)S1	-7	0	25*	-4	-9	4
CCN1C=CC2=C(C#N)C(N)C(C#N)(C#N)C(c3ccccc3C(F)(F)F)C2C1 (configuration not stated)	-2	-3	22*	0	6	-5
CC1CCCN(C(=O)c2ccc3ncsc3c2)C1 (configuration not stated)	1	-1	24*	-5	.	-10
CC(=O)Nc1cccc(N/C=C(\C=O)c2nc3ccccc3o2)c1	1	56*	0	-1	-1	-4
C[C@@H]1C=CCCO[C@]12C(=O)N(Cc1ccccc1C(F)(F)F)c1ccccc12	.	.	3	.	.	.
COc1cc(NC(=O)[C@@H](Cc2ccccc2)NC(=O)[C@H]2O[C@@H](n3ccc(=O)[nH]c3=O)[C@H](O)[C@@H]2O)cc(OC)c1OC	.	.	3	.	.	.
COc1cc(NS(=O)(=O)c2ccc(NC(=O)CSC3=NCCS3)cc2)nc(OC)n1	.	.	.	.	9	.
COc1ccc(NC(=O)CSc2nnc(-c3ccccc3C)n2N)cc1	3	4	21*	-14	-25	-17
COc1ccc(Cl)cc1N(CC(=O)NCCSc1ccccn1)S(=O)(=O)c1ccccc1	-1	69*	-2	-9	.	-3
CC(=NNC(=S)N1CCCCC1)c1ccccn1	-1	5	3	1	.	-14
CN(c1ccccc1)S(=O)(=O)c1cccc(NS(=O)(=O)c2cccc(C(=O)O)c2)c1	-1	10	-4	-12	.	22*
CCOc1ccc2[nH]c(=O)c(C(c3nnnn3Cc3ccco3)N3CCN(C)CC3)cc2c1 (configuration not stated)	7	1	11	-7	-12	1
COCCNC(=O)/C(C#N)=C/c1ccc(O)cc1	-4	-8	0	1	.	-6
O=C1CSC(=S)N1/N=C/C=C/c1ccccc1	-9	-3	21*	3	8	-21
O=C(Cn1ccc2ccccc2c1=O)N1CCN(c2cccc(Cl)c2)CC1	1	-2	0	-5	3	22*
CCOc1ccc(N(CC(=O)NC2CCC(C)CC2)S(=O)(=O)c2c(C)noc2C)cc1 (configuration not stated)	-8	0	-3	-1	.	9
SMILES	NOD2 RIPK2 PPI	Granule exo inh	PRMT1 inh	TLR9-MyD88 block	TLR4 MyD88 comp	ABHD5 PLIN5 PPI
CCOC(=O)c1sc2ncn(/N=C/c3ccc(O)c(OC)c3)c(=O)c2c1C	0	105*	2	-11	-7	-8
O=S(=O)(c1cccc(-c2n[nH]c(=S)n2-c2cccc(C(F)(F)F)c2)c1)N1CCOCC1	-19	-3	6	-9	.	-13
COC(=O)C1=C(C)N(Cc2ccccc2C(F)(F)F)C(=NCc2ccc(OC)cc2)NC1CCc1ccccc1 (configuration not stated)	.	.	-2	.	.	.
O=C(N/N=C/c1cn(-c2ccccc2)nc1-c1cc2ccccc2o1)c1cccnc1	-3	75*	0	-9	7	1
O=C(O)C1=C[C@H](c2coc3ccccc3c2=O)C[C@H](OCCCCO)O1	-11	69*	-1	-14	-3	2
Clc1cc(Br)ccc1OCCCNCc1ccccc1	0	1	-1	-6	0	22*
COC(=O)c1ccc2c(c1)SC1=C(CCCC1=O)N2	-2	-1	25*	1	3	-2
CN1CCN(CCCNC(=O)c2ccc(/C=C3/Sc4ccccc4N(Cc4cccc(Cl)c4)C3=O)cc2)CC1	8	75*	-2	-1	-3	21
CC(c1cc(F)ccc1O)c1c[nH]c2ccccc12 (configuration not stated)	.	.	1	.	.	.
O=C(NCC1CCCO1)c1cc(S(=O)(=O)N2CCOCC2)ccc1Cl (configuration not stated)	-14	12	5	-16	.	7
O=C(NC1CCCCC1)c1ccc(-c2ccccc2F)o1	4	5	10	-4	.	23*
O=C(NC1=C(Nc2ccc(Cl)cc2)C(=O)c2ccccc2C1=O)c1ccccc1	-9	-1	0	-4	-14	-9
Cc1cccc(CNC(=O)C2CCC(=O)N(Cc3ccccc3F)C2)n1 (configuration not stated)	-12	-4	-3	-8	.	1
Cc1cc(C)c2c(=O)n(CC(=O)NCCCN3CCOCC3)sc2n1	-12	5	.	0	-4	50*
CCOc1ccc(-n2c(N)c(C(=O)NCc3ccco3)c3nc4ccccc4nc32)cc1	4	-1	.	0	-4	33*
NC(N)=N/N=C(\N=Nc1ccccc1)c1cccc2cccnc12	-3	-1	-4	-11	.	4
Cc1nc2c(=O)[nH]c(=S)n(C)c2nc1C	-1	-2	23*	2	6	-6
Cc1ccc(/C=C2/C(=O)N(c3ccccc3)C(=S)N2C)o1	-3	83*	18	-3	-14	9
CN(C)CC(CCC(CN(C)C)C(=O)c1ccccc1)C(=O)c1ccccc1 (configuration not stated)	60*	32	.	14	.	41*
S=c1[nH]nc(COc2ccccc2)n1/N=C/c1ccccc1Cl	-3	-6	23*	3	.	-7
CC(C)c1ccc(OCC(=O)N2CCN(C(=O)c3ccco3)CC2)cc1	3	2	1	-18	.	6
COc1ccc(N2C(=O)CC(N3CCN(c4ccccc4)CC3)C2=O)cc1 (configuration not stated)	-8	-4	7	-12	.	-6
